We go through 13 molecules from PubChem BioAssay (NCATS).

Assay [1] in a line: qHTS of pediatric cancer cell lines to identify multiple opportunities for drug repurposing: Primary screen for A673 cells (AID 1347092). Also: nearly all actives have a fitted effect of over 45% in size. In short, it runs like this:
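Titration-based qHTS on A673 cells: MIPE compounds spanned 11 points (0.78 nM to 46 µM final), NPC compounds 8 points (0.59 nM to 46 µM final). Viability after 48 h was measured by ATP luminescence.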

A short description of assay [2]: qHTS of pediatric cancer cell lines to identify multiple opportunities for drug repurposing: Primary screen for SK-N-MC cells (AID 1347093). The gist of the method: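 Metabolically active cells were quantified by ATP-dependent luminescence (CellTiter-Glo, 15 min at room temperature) following 48 h treatment. Cells had been plated at 500-1,000 per well and settled for 5 h beforehand.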

The nature of assay [3]: qHTS of pediatric cancer cell lines to identify multiple opportunities for drug repurposing: Primary screen for NB-EBc1 cells (AID 1347095). In short, it runs like this:
(§1)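 CRCs from 8- or 11-point titrations (lowest final 0.59 nM NPC, 0.78 nM MIPE). Cell viability: CellTiter-Glo after 48 h incubation, 15 min room-temperature development, luminescence imaging.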
(In qHTS, concentration-response curves come from the screen itself.)

Assay [4] can be described thus: qHTS of pediatric cancer cell lines to identify multiple opportunities for drug repurposing: Primary screen for U-2 OS cells (AID 1347096). Also: nearly all actives have a fitted effect of over 50% in size. The gist of the method:
(§2)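 Cells (500-1,000/well) rested 5 h, then received compounds for 48 h; metabolically active cells were measured by CellTiter-Glo luminescence. Final concentrations spanned up to 46 µM (MIPE, 11-point) or 0.59 nM-46 µM (NPC, 8-point) in primary screens, 11-point in follow-ups.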

The nature of assay [5]: qHTS of pediatric cancer cell lines to identify multiple opportunities for drug repurposing: Primary screen for Saos-2 cells (AID 1347097). Also: nearly all actives have a fitted effect of over 40% in size. The gist of the method: as §1
Assay [6] is described as follows: qHTS of pediatric cancer cell lines to identify multiple opportunities for drug repurposing: Primary screen for SK-N-SH cells (AID 1347098). Also: nearly all actives have a fitted effect of over 65% in size. The gist of the method: as §2
Assay [7] is described as follows: qHTS of pediatric cancer cell lines to identify multiple opportunities for drug repurposing: Primary screen for NB1643 cells (AID 1347099). Also: nearly all actives have a fitted effect of over 50% in size. In short, it runs like this:
as §1

Assay [8] in a line: qHTS of pediatric cancer cell lines to identify multiple opportunities for drug repurposing: Primary screen for LAN-5 cells (AID 1347100). The gist of the method: as §2
Assay [9] can be described thus: qHTS of pediatric cancer cell lines to identify multiple opportunities for drug repurposing: Primary screen for BT-12 cells (AID 1347101). Also: nearly all actives have a fitted effect of over 25% in size. In short, it runs like this: as §2
The nature of assay [10]: qHTS of pediatric cancer cell lines to identify multiple opportunities for drug repurposing: Primary screen for OHS-50 cells (AID 1347103). Also: nearly all actives have a fitted effect of over 40% in size. In short, it runs like this: as §2
A short description of assay [11]: qHTS of pediatric cancer cell lines to identify multiple opportunities for drug repurposing: Primary screen for RD cells (AID 1347104). Also: nearly all actives have a fitted effect of over 55% in size. In short, it runs like this: as §1
Assay [12] in a line: qHTS of pediatric cancer cell lines to identify multiple opportunities for drug repurposing: Primary screen for control Hh wild type fibroblast cells (AID 1347106). Also: nearly all actives have a fitted effect of over 55% in size. In short, it runs like this:
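Cells (500-1,000/well) in growth media were settled 5 h at 37 degrees C, then given compounds for 48 h. Viability was read as CellTiter-Glo luminescence. Primary runs used MIPE at 11 points (0.78 nM-46 µM) and NPC at 8 points (0.59 nM-46 µM); follow-ups used 11 points.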

Assay [13] can be described thus: qHTS of pediatric cancer cell lines to identify multiple opportunities for drug repurposing: Primary screen for Rh30 cells (AID 1347107). Also: nearly all actives have a fitted effect of over 75% in size. The gist of the method:
as §2

The nature of assay [14]: qHTS of pediatric cancer cell lines to identify multiple opportunities for drug repurposing: Primary screen for Rh41 cells (AID 1347108). Also: nearly all actives have a fitted effect of over 70% in size. The gist of the method:
as §1

Assay [15] can be described thus: qHTS of pediatric cancer cell lines to identify multiple opportunities for drug repurposing: Primary screen for BT-37 cells (AID 1347094). The gist of the method: as §1
Assay [16] can be described thus: qHTS of pediatric cancer cell lines to identify multiple opportunities for drug repurposing: Primary screen for Rh18 cells (AID 1347102). Also: nearly all actives have a fitted effect of over 65% in size. The gist of the method: as §2
Assay [17] in a line: qHTS of pediatric cancer cell lines to identify multiple opportunities for drug repurposing: Confirmatory screen for A673 cells (AID 1347110).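 Also: cells exposed to compound for 48 h before the viability read; nearly all actives have a fitted effect of over 65% in size.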 In short, it runs like this: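 Forty-eight-hour viability assay. Follow-up compounds ran at 11-point dilutions; positive control bortezomib at 2.3 uM final, neutral control DMSO.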
Assay [18] in a line: qHTS of pediatric cancer cell lines to identify multiple opportunities for drug repurposing: Confirmatory screen for SK-N-MC cells (AID 1347111).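 Also: cells exposed to compound for 48 h before the readout; nearly all actives have a fitted effect of over 70% in size.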 The gist of the method: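 Seed 500-1,000 cells/well; rest 5 h at 37 degrees C. Pin-transfer compounds, 11-point titration. Incubate 48 h. Add CellTiter-Glo, 15 min RT, read luminescence.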
A short description of assay [19]: qHTS of pediatric cancer cell lines to identify multiple opportunities for drug repurposing: Primary screen for MG 63 (6-TG R) cells (AID 1347105). Also: nearly all actives have a fitted effect of over 50% in size. The gist of the method: as §1
A short description of assay [20]: qHTS of pediatric cancer cell lines to identify multiple opportunities for drug repurposing: Confirmatory screen for NB1643 cells (AID 1347109). Also: nearly all actives have a fitted effect of over 45% in size. In short, it runs like this:
as §2

Records with an inconclusive call do not appear. The source made the active and inactive calls. Calls follow the shape of the dose curve; as a rule, active = well fitted curve in the direction sought with a large enough effect; inconclusive = small, poorly fitted or top-dose-only effect, or another doubt; inactive = no such curve, though single readings can be large; an effect the other way counts as inactive or inconclusive.
Potency is read from the fitted curve at half-maximal effect.

As to `C[C@H]1COc2c(N3CCN(C)CC3)c(F)cc3c(=O)c(C(=O)O)cn1c23`, the Potency result in assay [1], in assay [2], in [3], in assay [4], in assay [5] and in [6] was “inactive” throughout. Further, the Potency entry in [7], in assay [8], in assay [9], in assay [10], in [11] and in assay [12] was “inactive” each time. The Potency result in assay [13] and in assay [14] was “inactive” throughout.
Take `CC(=O)[C@]1(O)Cc2c(O)c3c(c(O)c2[C@@H](O[C@H]2C[C@H](N)[C@@H](O)[C@H](C)O2)C1)C(=O)c1ccccc1C3=O`: the Potency is 0.148 µM (active) in [1]; 0.118 µM (active) in [2]; 0.193 µM (active) in assay [15]; 0.0372 µM (active) in assay [3]; 0.192 µM (active) in assay [6]; 0.743 µM (active) in assay [7]. The Potency in assay [8] is 0.0935 µM (active); in assay [9] it was 0.685 µM (active); in assay [16] it was 4.69 µM (active); in assay [10], 0.485 µM (active); in assay [11] it was 1.05 µM (active); in [12] it was 3.72 µM (active). Also, the Potency in assay [13] was 4.69 µM (active); in assay [14], 0.935 µM (active); in assay [17], 0.0827 µM (active); in assay [18], 0.522 µM (active).
In the case of `Nc1nc(N)c2nc(-c3cccc(O)c3)c(-c3cccc(O)c3)nc2n1`, the Potency in assay [1] is 2.35 µM (active); in assay [2], 1.48 µM (active); in [15], 21.7 µM (active); in assay [5] it was 18.7 µM (active); in assay [6], 19.2 µM (active); in assay [7], 5.9 µM (active). The Potency in assay [8] was 11.8 µM (active); in assay [9], 21.7 µM (active); in assay [10], 19.3 µM (active); in assay [11] it was 11.8 µM (active).
`Oc1ccc([C@@H]2Oc3ccc(O)cc3[C@@H]3CCC[C@@H]32)cc1`: the Potency is 9.35 µM (active) in assay [1]; 4.18 µM (active) in assay [2]; 7.43 µM (active) in assay [3]; 6.62 µM (active) in [5]; 24.1 µM (active) in assay [6]; 16.6 µM (active) in [7]. Moreover, the Potency is 10.5 µM (active) in assay [8], 24.3 µM (active) in assay [9], 24.3 µM (active) in [10] and 16.6 µM (active) in assay [11]. Besides, in [4], the Potency entry is “inactive”.
For `C=CC1=C(C(=O)O)N2C(=O)[C@@H](NC(=O)C(=NO)c3csc(N)n3)[C@H]2SC1`, the Potency result in assay [1], in assay [2], in [3], in assay [4], in assay [5] and in [6] was “inactive” throughout. For the same molecule, the Potency result in [7], in assay [8], in assay [9], in assay [16], in assay [10] and in assay [11] was “inactive” each time. Besides, the Potency entry in assay [19], in assay [12], in assay [13] and in assay [14] was “inactive” throughout.
For the molecule `C=CC(=O)Nc1cc(NC(=O)c2ccc(C)c(NC(=O)c3ccno3)c2)cc(C(F)(F)F)c1`, the Potency in [1] is 14.8 µM (active); in [2], 10.5 µM (active); in assay [15], 27.3 µM (active); in assay [5], 18.7 µM (active); in assay [6], 24.1 µM (active); in assay [7] it was 18.7 µM (active). The Potency in assay [8] is 16.6 µM (active); in assay [11], 33.2 µM (active); in assay [14] it was 20.9 µM (active).
For `Cc1cnc(Nc2ccc(CN3CCOCC3)cc2)nc1Nc1cccc(S(=O)(=O)NC(C)(C)C)c1`, the Potency is 2.96 µM (active) in assay [1]; 0.833 µM (active) in assay [2]; 2.64 µM (active) in [3]; 7.43 µM (active) in assay [4]; 3.72 µM (active) in assay [5]; 3.04 µM (active) in [6]. The Potency is 3.72 µM (active) in [7]; 1.32 µM (active) in assay [8]; 9.68 µM (active) in assay [9]; 3.72 µM (active) in assay [16]; 2.17 µM (active) in assay [10]; 6.62 µM (active) in assay [11]. Moreover, the Potency was 3.72 µM (active) in assay [19]; 11.8 µM (active) in [12]; 6.62 µM (active) in assay [13]; 5.85 µM (active) in assay [20]; 13.1 µM (active) in assay [17]; 5.22 µM (active) in [18].
Take `CC1(C)O[C@@H]2C[C@H]3[C@@H]4CCC5=CC(=O)C=C[C@]5(C)[C@@H]4[C@@H](O)C[C@]3(C)[C@]2(C(=O)CO)O1`: the Potency entry in assay [1], in assay [15], in [4], in assay [6], in assay [8] and in [16] was “inactive” each time. Besides, the Potency entry in [10], in [19], in assay [12], in assay [13], in assay [14] and in [20] was “inactive” in each case. Besides, the Potency result in assay [17] and in assay [18] was “inactive” throughout. Besides, in [2], the Potency was 29.6 µM (active).
With `COc1cc(C)c(Sc2cnc(NC(=O)c3ccc(CNC(C)C(C)(C)C)cc3)s2)cc1C(=O)N1CCN(C(C)=O)CC1` (stereo unspecified), the Potency in assay [1] was 2.35 µM (active); in assay [2], 2.09 µM (active); in assay [3], 0.743 µM (active); in [6], 4.82 µM (active); in [7], 3.72 µM (active); in [8] it was 1.66 µM (active). Moreover, the Potency in assay [9] was 19.3 µM (active); in assay [16] it was 14.8 µM (active); in assay [10] it was 4.85 µM (active); in assay [11], 14.8 µM (active); in assay [19] it was 14.8 µM (active); in assay [14], 7.43 µM (active). For the same molecule, the Potency entry in assay [4] and in [5] was “inactive” throughout.
As for `C[N+]1(C)[C@@H]2C[C@@H](OC(=O)C(O)(c3cccs3)c3cccs3)C[C@H]1[C@@H]1O[C@@H]12`, the Potency entry in assay [1], in [2], in [3], in [4], in [5] and in assay [6] was “inactive” in each case. Also, the Potency entry in [7], in assay [8], in [9], in assay [10], in assay [11] and in assay [19] was “inactive” each time. Also, the Potency result in assay [12], in assay [13] and in assay [14] was “inactive” in each case.
For `C=CCNc1c(O)cc2c(O)c1C[C@@H](C)C[C@H](OC)[C@@H](O)[C@@H](C)C=C(C)[C@H](OC(N)=O)[C@@H](OC)C=CC=C(C)C(=O)N2`, the Potency was 0.935 µM (active) in assay [1]; 1.18 µM (active) in [2]; 0.217 µM (active) in assay [15]; 1.32 µM (active) in [3]; 3.04 µM (active) in assay [6]; 1.48 µM (active) in assay [7]. For the same molecule, the Potency is 1.87 µM (active) in [8], 0.935 µM (active) in [16], 0.264 µM (active) in assay [11] and 2.35 µM (active) in [14]. Moreover, the Potency result in assay [13] is “inactive”.
In the case of `Nc1cccc2c1C(=O)N(C1CCC(=O)NC1=O)C2=O` (stereo unspecified), the Potency result in [1], in assay [2], in assay [3], in [4], in assay [6] and in assay [7] was “inactive” throughout. Further, the Potency result in [8], in assay [16], in assay [10], in [11], in assay [12] and in assay [13] was “inactive” throughout.
As for `CCOc1cc2c(c(F)c1OCC)C(=N)N(CC(=O)c1cc(N3CCOCC3)c(OC)c(C(C)(C)C)c1)C2`, the Potency is 9.35 µM (active) in [1]; 0.833 µM (active) in assay [2]; 27.3 µM (active) in assay [15]; 14.8 µM (active) in assay [5]; 4.69 µM (active) in [7]; 27.3 µM (active) in [9]. Further, the Potency in [10] is 21.7 µM (active); in assay [11], 16.6 µM (active); in assay [19], 14.8 µM (active). Besides, the Potency result in assay [12] was “inactive”.
